The results in this text go back to PubChem BioAssay (EPA / NIEHS).

What is called AC50 is the midpoint of the concentration-response curve, whichever way the signal moves.

“And” between values parts separate entries of the source, which are not always exact repeats. Equal values may be shown once. Inconclusive results are not listed. Some compounds were tested as several samples or in several runs, with calls that do not always agree. The source made the active and inactive calls. How the source made its calls, unless noted: active means hit-call score of the fitted dose curve at least 0.9, where 1 is the maximum; inactive means score below 0.9.

Assay [1] is described as follows: BSK_LPS_SRB: Viability Assessment in the BioMAP Diversity Plus: LPS Assay (AID 2283079).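 Further: total protein by sulforhodamine B absorbance as a cytotoxicity measure; measured one day after compound addition; fitted in both directions against DMSO so loss or gain of signal counts.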 The note with it: primary human HUVEC with PBMC. An outline of the steps: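 Cytotoxicity endpoint in human endothelial–PBMC co-culture: 24 h exposure, then SRB (0.1%) staining, 560 nm read.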
Read-out in assay [2]: Interleukin-1 alpha (IL1a), IL1A (gene 3552)
The assay is described as follows: BSK_LPS_IL1a: BioMAP Diversity Plus: LPS Assay for Interleukin-1 alpha (IL1a) Biomarker Activity (AID 2283080). As to conditions: primary human HUVEC with PBMC; actives raise or lower the signal. The gist of the method: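 Primary human HUVEC and PBMC co-culture stimulated with LPS is dosed and harvested at 24 h. Both increases and decreases in ELISA-measured IL-1a are scored relative to DMSO.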

Read-out in assay [3]: Monocyte Chemoattractant Protein-1 (MCP1), CCL2 (gene 6347)
The assay is described as follows: BSK_LPS_MCP1: BioMAP Diversity Plus: LPS Assay for Monocyte Chemoattractant Protein-1 (MCP1) Biomarker Activity (AID 2283081).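 On AC50: secreted MCP-1 protein quantified by ELISA in culture supernatant.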 The note with it: primary human HUVEC with PBMC; actives raise or lower the signal. The gist of the method:
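Values derive from bidirectional fitting against DMSO of ELISA-measured MCP-1 in a human primary endothelial and mononuclear cell co-culture, 24 h after chemical addition under LPS activation.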

A short description of assay [4]: BSK_LPS_PGE2: BioMAP Diversity Plus: LPS Assay for Prostaglandin E2 (PGE2) Biomarker Activity (AID 2283082).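 On AC50: secreted prostaglandin E2 measured by ELISA in LPS-stimulated co-culture.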 As to conditions: primary human HUVEC with PBMC; actives raise or lower the signal. The gist of the method:
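HUVEC plus PBMC co-culture stimulated with LPS; secreted PGE2 quantified by ELISA 24 h after chemical dosing. Activity fitted bidirectionally against DMSO as negative control and baseline; parallel SRB total-protein staining served as cytotoxicity check.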

Read-out in assay [5]: Macrophage colony-stimulating factor (MCSF), CSF1 (gene 1435)
The assay is described as follows: BSK_LPS_MCSF: BioMAP Diversity Plus: LPS Assay for Macrophage colony-stimulating factor (MCSF) Biomarker Activity (AID 2283083). As to conditions: primary human HUVEC with PBMC; actives raise or lower the signal. An outline of the steps: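 Bidirectional fit versus DMSO of ELISA-measured M-CSF in co-cultured human umbilical vein endothelial cells and PBMC, sampled 24 h after dosing.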

Read-out in assay [6]: Tissue Factor, F3 (gene 2152)
As to the kind of experiment: BSK_LPS_TissueFactor: BioMAP Diversity Plus: LPS Assay for Tissue Factor Biomarker Activity (AID 2283084). As to conditions: primary human HUVEC with PBMC; actives raise or lower the signal. The gist of the method: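 Read-out: CD142 ELISA, 24 h. System: LPS-driven human endothelial/PBMC co-culture. Analysis: up- or down-signal fitted against DMSO.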

Read-out in assay [7]: Tumor necrosis factor (Homo sapiens) (UniProt P01375)
As to the kind of experiment: BSK_LPS_TNFa: BioMAP Diversity Plus: LPS Assay for Tumour Necrosis Factor alpha (TNFa) Biomarker Activity (AID 2283085). As to conditions: primary human HUVEC with PBMC; actives raise or lower the signal. The gist of the method:
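Human umbilical vein endothelial cells co-cultured with PBMC were exposed to test chemical and TNFa measured by ELISA 24 h after dosing. Bidirectional curve fitting was done relative to DMSO as negative control and baseline.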

Read-out in assay [8]: Vascular cell adhesion molecule 1 (VCAM1), VCAM1 (gene 7412)
The assay is described as follows: BSK_LPS_VCAM1: BioMAP Diversity Plus: LPS Assay for Vascular cell adhesion molecule 1 (VCAM1) Biomarker Activity (AID 2283086). As to conditions: primary human HUVEC with PBMC; actives raise or lower the signal. An outline of the steps:
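Human umbilical vein endothelial cells co-cultured with peripheral blood mononuclear cells under LPS stimulation were exposed to test chemical for 24 h. VCAM-1 levels were then measured by ELISA, with bidirectional curve fitting relative to DMSO as negative control and baseline.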

Read-out in a further assay: CD38, CD38 (gene 952)
As to the kind of experiment: BSK_SAg_CD38: BioMAP Diversity Plus: SAg Assay for CD38 Biomarker Activity (AID 2283087). As to conditions: primary human HUVEC with PBMC; actives raise or lower the signal. The gist of the method: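 Fluorescence ELISA of cell-surface CD38 served as the read-out, with either increase or decrease fitted against DMSO controls. Cells were a human umbilical vein endothelium plus PBMC co-culture under SEB/TSST-1 stimulation, measured 24 h after dosing.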

Read-out in a further assay: CD40, CD40 (gene 958)
As to the kind of experiment: BSK_SAg_CD40: BioMAP Diversity Plus: SAg Assay for CD40 Biomarker Activity (AID 2283088). As to conditions: primary human HUVEC with PBMC; actives raise or lower the signal. An outline of the steps: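 Endpoint derived by fitting increases or decreases versus DMSO controls. CD40 is detected by fluorescence ELISA in a human vascular co-culture of endothelium and PBMC at 24 h.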

Read-out in a further assay: CD69, CD69 (gene 969)
As to the kind of experiment: BSK_SAg_CD69: BioMAP Diversity Plus: SAg Assay for CD69 Biomarker Activity (AID 2283089).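 On AC50: cell surface CD69 protein quantified by ELISA with fluorescence detection.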 As to conditions: primary human HUVEC with PBMC; actives raise or lower the signal. The gist of the method: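 Values derive from bidirectional fitting relative to DMSO vehicle. Cells: umbilical vein endothelium plus peripheral blood mononuclear cells, treated 24 h before fluorescent ELISA for CD69.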

Read-out in assay [9]: Monocyte Chemoattractant Protein-1 (MCP1), CCL2 (gene 6347)
As to the kind of experiment: BSK_SAg_MCP1: BioMAP Diversity Plus: SAg Assay for Monocyte Chemoattractant Protein-1 (MCP1) Biomarker Activity (AID 2283090). The note with it: primary human HUVEC with PBMC; actives raise or lower the signal. An outline of the steps: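 MCP-1 levels in the endothelial–PBMC SAg co-culture were quantified by ELISA at 24 h post-dosing; both increases and decreases versus DMSO scored. Cytotoxicity monitored by SRB total protein in parallel cultures.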

Read-out in assay [10]: E-selectin (Homo sapiens) (UniProt P16581)
The assay is described as follows: BSK_SAg_Eselectin: BioMAP Diversity Plus: SAg Assay for Eselectin Biomarker Activity (AID 2283091). The note with it: primary human HUVEC with PBMC; actives raise or lower the signal. An outline of the steps: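 Endpoint values derive from bidirectional fitting relative to DMSO, using ELISA-measured E-selectin in a human vascular co-culture (umbilical vein endothelium plus PBMC) sampled 24 h after dosing.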

Read-out in assay [11]: Monokine induced gamma interferon (MIG), CXCL9 (gene 4283)
As to the kind of experiment: BSK_SAg_MIG: BioMAP Diversity Plus: SAg Assay for Monokine induced gamma interferon (MIG) Biomarker Activity (AID 2283092). As to conditions: primary human HUVEC with PBMC; actives raise or lower the signal. An outline of the steps:
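Values reflect bidirectional fitting of ELISA-measured MIG against DMSO vehicle, taken 24 h after dosing of a co-culture of human umbilical vein endothelial cells and peripheral blood mononuclear cells.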

Assay [12] is described as follows: BSK_SAg_PBMCCytotoxicity: PBMC Cytotoxicity Assessment in the BioMAP Diversity Plus: SAg Assay (AID 2283093).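 Further: PBMC viability measured as Alamar Blue reduction fluorescence at 546/580 nm; fitted both ways against DMSO so a hit may be loss or gain of signal.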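 On AC50: PBMC superantigen activated with SEB plus TSST-1 one hour after compound addition.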 As to conditions: primary human HUVEC with PBMC. An outline of the steps: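 Human umbilical vein endothelial cells co-cultured with PBMC; PBMC (75,000/well) pre-treated with compound 1 h, then activated with SEB and TSST-1 (20 ng/mL final each) for 90 h. Alamar Blue added 6 h, fluorescence 546/580 nm; bidirectional fit versus DMSO.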

Read-out in assay [13]: Interleukin-8 (IL8), CXCL8 (gene 3576)
As to the kind of experiment: BSK_SAg_IL8: BioMAP Diversity Plus: SAg Assay for Interleukin-8 (IL8) Biomarker Activity (AID 2283094). The note with it: primary human HUVEC with PBMC; actives raise or lower the signal. An outline of the steps:
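Human umbilical vein endothelial cells co-cultured with peripheral blood mononuclear cells; IL-8 measured by ELISA 24 h after chemical dosing. Bidirectional concentration-response fitting used DMSO as negative control and activity baseline.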

The nature of assay [14]: BSK_SAg_Proliferation: Cell Proliferation Assessment in the BioMAP Diversity Plus: SAg Assay (AID 2283095).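 Further: relative cell number as total protein by SRB absorbance in sub-confluent culture.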 The note with it: primary human HUVEC with PBMC. The gist of the method: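 Human umbilical vein endothelial cells co-cultured with peripheral blood mononuclear cells; total protein measured by sulforhodamine B staining (0.1% SRB after 10% TCA fixation), absorbance at 560 nm, at 96 h. Bidirectional fit against DMSO baseline.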

A short description of assay [15]: BSK_SAg_SRB: Viability Assessment in the BioMAP Diversity Plus: SAg Assay (AID 2283096).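 Further: cells read one day after compound addition; hits may be either gain or loss of signal compared with DMSO.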 The note with it: primary human HUVEC with PBMC. An outline of the steps: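 Endothelial/PBMC primary human co-culture; compound 24 h; fix 10% TCA, stain 0.1% SRB, A560; protein content as cytotoxicity proxy; bidirectional curve fit, DMSO = baseline.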
The target in assay [16] is human CYP19A1, CYP19A1 (gene 1588) (UniProt P11511). The assay is described as follows: NVS_ADME_hCYP19A1: NovaScreen (NVS) CYP450-related Enzyme Activity (ADME) Assay for human CYP19A1 (AID 2283098; active means hit-call score of the fitted dose curve at least 0.9, where 1 is the maximum). The gist of the method:
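Cell-free enzyme assay with recombinant protein and a specific fluorogenic substrate, read by fluorescence intensity 0.5 h after dosing. Primary screen ran in duplicate at 10 uM; actives were retested in concentration series. Loss of signal versus acetonitrile baseline.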

Chain of Tumor necrosis factor (Homo sapiens) (P01375 whole entry, looked up): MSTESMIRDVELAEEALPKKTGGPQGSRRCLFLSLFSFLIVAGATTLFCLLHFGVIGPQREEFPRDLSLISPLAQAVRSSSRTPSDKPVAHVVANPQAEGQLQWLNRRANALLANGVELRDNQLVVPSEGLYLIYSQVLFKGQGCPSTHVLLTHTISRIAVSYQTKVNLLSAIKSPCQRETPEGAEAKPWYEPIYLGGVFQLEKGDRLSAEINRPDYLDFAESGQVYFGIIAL
Chain of E-selectin (Homo sapiens) (P16581 whole entry, looked up): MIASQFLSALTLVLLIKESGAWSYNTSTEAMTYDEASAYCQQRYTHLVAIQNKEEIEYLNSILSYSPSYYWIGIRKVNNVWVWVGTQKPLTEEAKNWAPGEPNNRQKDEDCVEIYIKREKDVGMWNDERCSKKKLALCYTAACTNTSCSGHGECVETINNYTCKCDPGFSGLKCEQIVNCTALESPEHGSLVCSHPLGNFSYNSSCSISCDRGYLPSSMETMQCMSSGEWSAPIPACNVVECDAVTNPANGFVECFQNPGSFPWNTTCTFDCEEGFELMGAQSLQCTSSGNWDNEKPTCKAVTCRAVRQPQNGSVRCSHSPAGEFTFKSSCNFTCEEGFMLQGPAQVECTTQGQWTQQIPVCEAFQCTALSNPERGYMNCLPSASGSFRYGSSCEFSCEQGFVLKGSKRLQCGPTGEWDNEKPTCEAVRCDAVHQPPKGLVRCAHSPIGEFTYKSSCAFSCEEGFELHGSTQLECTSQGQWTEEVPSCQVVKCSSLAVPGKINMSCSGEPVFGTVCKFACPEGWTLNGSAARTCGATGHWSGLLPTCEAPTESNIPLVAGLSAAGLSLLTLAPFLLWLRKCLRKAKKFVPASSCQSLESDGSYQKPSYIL
Chain of human CYP19A1, CYP19A1 (gene 1588) (P11511 whole entry, looked up): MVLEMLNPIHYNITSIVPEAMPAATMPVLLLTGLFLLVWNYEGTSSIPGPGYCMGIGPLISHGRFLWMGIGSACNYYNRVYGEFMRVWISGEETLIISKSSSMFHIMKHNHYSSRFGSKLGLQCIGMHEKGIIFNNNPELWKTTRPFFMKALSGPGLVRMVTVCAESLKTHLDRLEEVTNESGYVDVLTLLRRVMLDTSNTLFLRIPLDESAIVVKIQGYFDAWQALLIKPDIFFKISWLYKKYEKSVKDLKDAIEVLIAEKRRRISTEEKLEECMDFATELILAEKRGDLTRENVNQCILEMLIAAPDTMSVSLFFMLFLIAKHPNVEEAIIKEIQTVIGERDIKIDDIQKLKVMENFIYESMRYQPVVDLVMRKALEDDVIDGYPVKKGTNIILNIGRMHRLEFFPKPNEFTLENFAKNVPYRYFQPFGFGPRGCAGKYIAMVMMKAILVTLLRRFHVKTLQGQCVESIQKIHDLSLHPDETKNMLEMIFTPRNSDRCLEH

For `CC(C)(c1ccc(O)cc1)c1ccc(O)cc1`, the outcome in [1], in [2], in assay [3], in [4], in assay [5] and in assay [6] was inactive. In addition, the outcome in assay [7] is “inactive”; in [8], “inactive”; with CD38, CD38 (gene 952), “inactive”; with CD40, CD40 (gene 958), “inactive”; in the assay with CD69, CD69 (gene 969) it was “inactive”; in assay [9], “inactive”. Besides, the outcome in [10], in assay [11], in [12], in assay [13], in assay [15] and in [16] was inactive. Also, the AC50 was 16.6 µM (active) and 10.3 µM (active) and 11.1 µM (active) in [4]; 2.8 µM (active) in assay [7]; 25.5 µM (active) and 27 µM (active) and 20 µM (active) in assay [8]; 13.8 µM (active) with CD38, CD38 (gene 952); 20.3 µM (active) and 5.31 µM (active) with CD40, CD40 (gene 958); 20 µM (active) in assay [9]. The concentration at half-maximal activity (AC50) in assay [10] is 24.9 µM (active); in assay [13] it was 14.5 µM (active); in assay [14], 20.3 µM (active) and 28.7 µM (active) and 25.7 µM (active).
Turning to `CCOC(=O)NCCOc1ccc(Oc2ccccc2)cc1`, the half-maximal activity concentration (AC50) is 14.2 µM (active) in [1]; 14.4 µM (active) in assay [3]; 14.7 µM (active) in assay [5]; 29.1 µM (active) in the assay with CD38, CD38 (gene 952); 14.5 µM (active) in the assay with CD40, CD40 (gene 958); 25.3 µM (active) with CD69, CD69 (gene 969). Also, the AC50 in [9] is 26.9 µM (active); in assay [10], 31.8 µM (active); in assay [12], 15.6 µM (active); in assay [13] it was 30 µM (active); in assay [14], 16.2 µM (active); in assay [15] it was 20 µM (active). Further, the result in [2], in [4], in assay [6], in assay [7], in assay [8] and in [11] was inactive.
